Here are results for 40 compounds from PubChem BioAssay (Tox21).

Inconclusive results are not listed. A call without a number means that no potency is given here. The source made the active and inactive calls. The call rests on the fitted dose curve; in most records, active means well fitted activation curve with a large enough effect in the repeat runs; inconclusive means weak or mixed curves; inactive means flat fitted curve, though single readings scatter.

The experiment can be described thus: A CellTox Green Cytotoxicity Assay to monitor cytotoxicity in HEK293 cells - 24 hour (AID 1224875). Further: nearly all actives have a fitted effect of over 45% in size. As to conditions: CellTox Green fluorescence; series mostly up to 76.8 µM. The text has this:
National Center for Advancing Translational Sciences [NCATS]
NIH Chemical Genomics Center [NCGC]
U.S. Environmental Protection Agency [EPA]
National Institutes of Environmental Health Sciences [NIEHS]
National Toxicology Program [NTP]
Cell-based models are critical for drug discovery. Determining the natural cytotoxic effects resulting from test compounds is an essential research activity. A CellTox Green Cytotoxicity Assay to monitor cytotoxicity in real time of continues cell culture during 40 hours of the compound treatment was used to screen Tox21 10K library compounds in Hek293 cells. CellTox Green Cytotoxicity Assay is a nonlytic, homogeneous, biofluorescent method to measure cytotoxicity in cell culture after experimental manipulation. The assay system uses a proprietary asymmetric cyanine dye that is excluded from viable cells but preferentially stains the dead cell's DNA. […] Viable cells produce no appreciable increases in fluorescence. Therefore, the fluorescence signal produced by the binding interaction with dead cell DNA is proportional to cytotoxicity.
The mixture of Hek293 cell suspension and reagents were dispensed at 600cells/6 ul/well in 1536-well tissue culture treated black solid bottom plates using a Multidrop dispenser. After the assay plates were incubated at a 37 C/5% CO2 incubator for 5 hours, 23 nL of compounds dissolved in DMSO, positive and negative controls was transferred to the assay plate by a pintool work station. The plates were incubated at 37 C for 40 hours. The fluorescence intensity were measured at 0h, 8h, 16h, 24h, 32h and 40h time points using ViewLux plate reader during compound treatment.
`N=C(N)c1ccc(OCCCOc2ccc(C(=N)N)cc2)cc1`: the Potency entry is “inactive”. For `NS(=O)(=O)c1ccccc1Cl`, the Potency entry is “inactive”.

Regarding `Brc1c(NC2=NCCN2)ccc2nccnc12`, the Potency result was “inactive”. As for `COC(=O)NN`, the Potency entry is “inactive”. As for `CCCCCCOC(=O)CCCCC(=O)OCCCCCC`, the Potency result was “inactive”.

Take `CC(C)CNCC(C)C`: the Potency entry was “inactive”. With `CC(=O)CC(C)C`, the Potency entry is “inactive”. With `OC[C@]1(O)OC[C@@H](O)[C@H](O)[C@@H]1O`, the Potency result is “inactive”.

Turning to `NC(=O)Nc1ccccc1`, the Potency entry was “inactive”.

With `CN1N=C(C(N)=O)CCC1=O`, the Potency result is “inactive”. Regarding `CC(=O)N(CC(O)CO)c1c(I)c(C(=O)NCCO)c(I)c(C(=O)NCC(O)CO)c1I` (stereo not given), the Potency result is “inactive”. Consider `NCCCNCCSP(=O)(O)O`, for which the activity change was -8.68% [at 6.97 µM, active compounds read high] (inactive).

Regarding `Nc1nc2c(ncn2COC(CO)CO)c(=O)[nH]1`, the Potency entry was “inactive”.

As for `CCOC(=O)Nc1ccc(NCc2ccc(F)cc2)nc1N`, the Potency result is “inactive”. As for `O=C(CCCN1CCN(c2ccccn2)CC1)c1ccc(F)cc1`, the Potency entry is “inactive”. With `CCCCCSCCCCC`, the Potency entry is “inactive”. With `CCCCCCCCS(=O)(=O)Cl`, the Potency result was “inactive”. With `NC(=O)c1ccc(N)cc1`, the Potency result was “inactive”. `OC(CCN1CCCCC1)(c1ccccc1)C1CC2C=CC1C2` (stereo not given): the Potency entry is “inactive”. Consider `CC(=O)Nc1ccc(S(N)(=O)=O)cc1`, for which the Potency entry was “inactive”. As for `FC1(F)C(F)(F)C(F)(F)C2(F)C(F)(F)C(F)(F)C(F)(F)C(F)(F)C2(F)C1(F)F` (stereo not given), the Potency entry is “inactive”.

Regarding `CC[N+](C)(C)c1cccc(O)c1`, the Potency entry was “inactive”. Regarding `CCN(CC)CCOCCOC(=O)C1(c2ccccc2)CCCC1`, the Potency result was “inactive”. For `CCCCCCCCCCCCCC=O`, the activity change is -4.12% [at 6.97 µM, active compounds read high] (inactive). Regarding `CCN(Cc1ccncc1)C(=O)C(CO)c1ccccc1` (stereo not given), the Potency entry is “inactive”.

With `c1ccc([C@H]2CN3CCSC3=N2)cc1`, the Potency entry is “inactive”. Turning to `CC(C)(C)NCCNC(C)(C)C`, the Potency entry is “inactive”. As for `COc1ccc2c(c1)c(CC(=O)OCC(=O)O)c(C)n2C(=O)c1ccc(Cl)cc1`, the Potency entry is “inactive”. Still for that read-out and setting: with `COc1nc(N)nc2c1ncn2[C@@H]1O[C@H](CO)[C@@H](O)[C@@H]1O` the entry was “inactive”; with `Cc1cnc(NS(=O)(=O)c2ccc(N)cc2)nc1`, “inactive”; with `CCCc1cc(C(N)=S)ccn1`, “inactive”. As to `CCc1cccc2c(CCO)c[nH]c12`, the Potency entry was “inactive”. In the case of `NC(CSCC(=O)O)C(=O)O` (stereo not given), the Potency entry is “inactive”. As to `CCOC(=O)c1ccc(C)cc1`, the Potency result was “inactive”. Take `Cc1[nH]c(=O)c(C#N)cc1-c1ccc2nccn2c1`: the Potency result is “inactive”. On to `Nc1cc(=O)[nH]c(N)n1`, for which the Potency result is “inactive”. As for `Cn1c(N)c(N=O)c(=O)n(C)c1=O`, the Potency result was “inactive”.

In the case of `C1CN(CCOCCN2CCOCC2)CCO1`, the Potency result is “inactive”. On the same count and under the same terms, the same measure for `CCOc1ccc(C(=O)OCCN(CC)CC)cc1`: “inactive”; for `O=C(CCCN1CCC(O)(c2cccc(C(F)(F)F)c2)CC1)c1ccc(F)cc1`: “inactive”.
